# Screening results: PubChem BioAssay, National Center for Advancing Translational Sciences (NCATS)
# FLuc counter = qHTS profiling assay for firefly luciferase inhibitor/activator using purifed enzyme and Km concentrations of substrates (counterscreen for miR-21 project). Luciferin 4-monooxygenase (Photinus pyralis), P08659. purified FLuc, Km substrates, luminescence inhibition. Potency, µM (doses to about 57.5 µM), actives largely listed as inhibitors. 6.9% of 360,000 active; further: nearly all actives have a fitted effect of over 55% in size
# Target sequence (P08659 whole entry, looked up): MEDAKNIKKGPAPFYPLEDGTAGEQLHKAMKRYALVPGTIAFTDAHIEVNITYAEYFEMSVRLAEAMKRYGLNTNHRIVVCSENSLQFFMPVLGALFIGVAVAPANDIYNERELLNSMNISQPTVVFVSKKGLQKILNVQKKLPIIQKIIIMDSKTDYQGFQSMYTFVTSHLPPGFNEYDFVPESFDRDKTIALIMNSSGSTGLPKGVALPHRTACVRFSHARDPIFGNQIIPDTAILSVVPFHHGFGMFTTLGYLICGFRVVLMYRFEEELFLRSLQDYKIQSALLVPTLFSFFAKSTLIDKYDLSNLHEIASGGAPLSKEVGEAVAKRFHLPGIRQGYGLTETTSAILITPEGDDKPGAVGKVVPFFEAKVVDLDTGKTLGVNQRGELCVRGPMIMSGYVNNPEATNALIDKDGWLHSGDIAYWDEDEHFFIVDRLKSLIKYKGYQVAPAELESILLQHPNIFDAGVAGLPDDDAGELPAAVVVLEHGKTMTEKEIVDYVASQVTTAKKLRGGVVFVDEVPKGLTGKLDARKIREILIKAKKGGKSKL
#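 Purified P. pyralis luciferase (10nM final) with 10uM D-luciferin and 10uM ATP (Km levels) in 50mM Tris acetate pH 7.5, 10mM Mg acetate, 0.01% Tween-20, 0.05% BSA; qHTS 6-point titration, ~60 µM downward; luminescence read.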
# ELG1 repair inh = qHTS screen for small molecules that inhibit ELG1-dependent DNA repair in human embryonic kidney (HEK293T) cells expressing luciferase-tagged ELG1; HEK293T ELG1-luciferase reporter, luminescence, 16 h; DNA damage induced by 5-fluorouridine; Potency, µM (doses to about 46.1 µM), most hits filed as inhibitors; 2.3% of 330,000 active; further: nearly all actives have a fitted effect of over 55% in size
#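 Step one: seed 2,000 cells per well. Step two: pin-transfer compound or DMSO alongside 5-fluorouridine. Step three: incubate 16 hr, 37 °C, 5% CO2. Step four: add ONE-Glo, wait 30 min, read luminescence.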
# Rab9 promoter act = qHTS Assay for Rab9 Promoter Activators | Huh7 Rab9 promoter-luciferase reporter, luminescence, 24 h | 2.8% of 320,000 active | Potency, µM (titrated, usually from 9.22 µM), most hits filed as activators; further: nearly all actives have a fitted effect of over 60% in size
#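 Huh7 cells stably carrying a Rab9 promoter-luciferase reporter, 1500 cells per well in OP-MEM I with 10% FBS, treated with compound 24 hours at 37C. Luciferase activity read by luminescence after 10 minutes with Amplite reagent.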
# SMN2 splice enh = qHTS Assay for Enhancers of SMN2 Splice Variant Expression; HEK293 SMN2-luciferase splicing reporter, luminescence, 30-36 h; Potency, µM (highest dose often 46.1 µM), hits mostly activators; 2.8% of 210,000 active; AID 1458, 2008; further: nearly all actives have a fitted effect of over 55% in size
#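 HEK293 cells carry an SMN2 […]–luciferase reporter in which exon 7 inclusion puts luciferase in frame. Cells were plated 10-12 h before compound addition, then incubated 30-36 h at 37C. ONE-Glo luminescence was read; sodium butyrate at 4.5 mM final served as control.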
# NPC1 promoter act = qHTS Assay for NPC1 Promoter Activators. Huh7 NPC1 promoter luciferase reporter, 24 h. Potency, µM (highest dose often 9.22 µM), hits mostly activators. 2.4% of 320,000 active; further: nearly all actives have a fitted effect of over 60% in size
#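 Readout is luciferase luminescence, reflecting NPC1 promoter activation in stably transfected Huh7 cells after 24 h compound exposure at 37 °C in reduced-serum medium with 10% FBS.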
# ELG1 genotox = qHTS screen for small molecules that induce genotoxicity in human embryonic kidney (HEK293T) cells expressing luciferase-tagged ELG1 | 1.3% of 330,000 active | AID 504466, 2011 | HEK293T ELG1-luciferase reporter, luminescence, 16 h | Potency, µM (top dose mostly 46 µM), hits mostly activators; further: nearly all actives have a fitted effect of over 60% in size
#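 ELG1-luciferase HEK293T cells, 2,000/well; compound pinned in; 16 hr, 37 °C, 5% CO2; ONE-Glo, 30 min RT; luminescence on CCD imager.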
# Numbers stand for hits; n = inactive; u = inconclusive; x = no result shown; [ ] = dose if it differs, or a comment. The list is not random: actives were taken first. Their share in the collection is about 9.4%. The call rests on the fitted dose curve; in most records, active means well fitted curve in the direction sought with a large enough effect; inconclusive means small, poorly fitted or top-dose-only effect, or another doubt; inactive means no such curve, though single readings can be large; an effect the other way counts as inactive or inconclusive.
SMILES,FLuc counter,ELG1 repair inh,Rab9 promoter act,SMN2 splice enh,NPC1 promoter act,ELG1 genotox
O=C(CC1S/C(=N/N=C/c2cccnc2)NC1=O)Nc1ccccc1 (configuration not stated),u,n,n,n,n,n
COCCN(C(=O)c1ccco1)c1nnc(-c2ccc(F)cc2)s1,u,u,u,u,n,n
CC(C)Oc1cccc(C(=O)Nc2ccc(Br)cc2F)c1,0.95µM,u,1.3µM,5µM,3.5µM,u
CCCCOc1ccc(C(C)NC(=O)CN2C(=O)CSc3ccc(S(=O)(=O)N4CCOCC4)cc32)cc1 (configuration not stated),n,x,x,x,x,x
COc1cc(C/C=C\c2ccccc2)c(OC)cc1O,x,x,x,n,x,x
O=C(Nc1cccc(NC(=O)c2ccco2)c1)c1ccc([N+](=O)[O-])cc1,n,12µM,n,x,n,n
CC(C)c1ccc(/C=C/C(=O)n2nnc3ccccc32)cc1,1.69µM,x,x,n,x,x
CCC(=O)Nc1ccc(NC(=O)c2ccccn2)cn1,11µM,u,0.63µM,14µM,1.3µM,2.5µM
Oc1cccc(/C=N/N=C/c2cccc(O)c2O)c1O,1.69µM,u,n,x,n,u
O=C(Nc1nc(-c2ccc3c(c2)OCO3)cs1)C1CC1,12µM,u,3.55µM,11.2µM,u,16.4µM
COc1cccc(C(=O)n2c(SC)nc3cc4c(cc32)OCCO4)c1,13µM,u,n,n,n,n
Cc1cc(C(=O)Nc2nc3ccc(Cl)cc3s2)nn1C,2.1µM,u,0.63µM,x,1.4µM,u
CCCCOC(=O)Nc1nnc(C(C)C)s1,u,u,2.2µM,u,2.8µM,u
O=C(/C=C/c1ccc2ccccc2n1)N1CCN(S(=O)(=O)c2ccccc2F)CC1,n,16.4µM,n,x,n,n
O=C(CCN1C(=O)/C(=C/c2cccs2)SC1=S)Nc1ccc(C(=O)O)c(O)c1,17µM,n,n,x,n,n
CCOc1nc(-c2ccccc2)ccc1-c1noc(-c2ccc(C)cc2)n1,n,x,x,n,x,x
CCOC(=O)N/N=C1\CCc2ccccc21,u,u,n,16µM,n,u
COc1cccc(CNC(=O)Cn2c(=O)oc3cc(S(=O)(=O)N4CCCC4)ccc32)c1,n,x,x,n,x,x
Nc1c(-c2ccc(Cl)cc2)cnc2c(-c3ccc(F)cc3)cnn12,1.51µM,u,0.501µM,x,0.562µM,7.3µM
COc1cccc(C(=O)Nc2ccccc2N2CCOCC2)c1,n,n,n,u,n,n
O=C(O)CCN1C(=O)/C(=C\c2cccc(OCC(=O)Nc3ccc(Cl)cc3)c2)SC1=S,16.9µM,u,n,x,n,n
O=C(N/N=C/c1cccs1)c1n[nH]c2c1CCC2,3.4µM,u,u,5µM,u,u
CCOC(=O)N1N=C(c2ccccc2)CC1(O)C(F)(F)F (configuration not stated),13µM,u,2.2µM,u,3.5µM,u
COc1cc(S(=O)(=O)N(C)C)ccc1Br,n,n,n,n,n,n
CCc1ccc(NC(=O)CSc2nc3c(sc4ccccc43)c(=O)n2CCCOC(C)C)cc1,n,x,x,x,x,x
SMILES,FLuc counter,ELG1 repair inh,Rab9 promoter act,SMN2 splice enh,NPC1 promoter act,ELG1 genotox
CC(=O)Nc1ccc(SCCCC(=O)c2ccccc2)cc1,23.9µM,u,u,x,u,u
COc1ccc(-n2c(-c3ccc(Br)cc3)c[n+]3c2CCCCC3)cc1,n,5.2µM,n,n,n,n
COC(=O)C1=C(C)NC2=C(C(=O)c3ccccc32)C1c1cccc(OC)c1 (configuration not stated),n,n,n,x,n,n
On1c(-c2ccc(Cl)cc2)nc2ccccc21,19µM,n,u,n,u,n
CCC(C)NC(=O)c1cn(CC)c2ccc(S(=O)(=O)N3CCc4ccccc4C3)cc2c1=O (configuration not stated),n,x,x,n,x,x
O=C(Nc1ccc(F)cc1F)c1noc2c1CCc1ccccc1-2,u,x,x,11.2µM,x,x
CN1c2ccccc2C(C)(C)C12CC(c1cccc(S(=O)(=O)N3CCCC3)c1)=NO2 (configuration not stated),n,n,n,u,n,n
O=S(=O)(c1cccc(-c2csc(-c3cccnc3)n2)c1)N1CCOCC1,n,n,u,x,n,n
COc1ccccc1OCC(=O)Nc1ccc(-c2nnc(-c3ccco3)o2)cc1,n,u,n,5.6µM,n,n
COC(=O)[C@@]1(Cc2ccccc2)[C@H]2c3cc(C(=O)N(C)C)n(Cc4ccc(S(C)(=O)=O)cc4)c3C[C@H]2CN1C(=O)c1ccccc1,x,x,x,n,x,x
CCOC(=O)c1c(C)[nH]c(C(=O)COC(=O)CNC(=O)C2CCCCC2)c1C,3µM,n,n,u,n,n
CCC(=O)Nc1nnc(CCc2ccccc2)s1,n,u,n,u,n,n
O=C(CSc1nc2ccccc2c(=O)n1CCC(=O)N1CCCCC1)NCc1ccccc1,n,15µM,n,n,n,n
O=C(Nc1cc2c3c(c1)CC(=O)N3CCC2)c1c(F)cccc1F,n,u,n,x,n,u
CCOc1ccc2c(c1)C(=O)c1cc(OCC(=O)O)ccc1-2,3.38µM,u,n,x,n,n
COc1cccc(CNC(=O)c2ccc(CNS(=O)(=O)c3ccc(C)cc3)cc2)c1,n,x,x,x,x,x
COc1ccccc1/C=C/C=N/n1c(-c2cc(-c3ccccc3)n[nH]2)n[nH]c1=S,5.4µM,n,n,x,n,n
Cc1cc(=O)oc2c(C)c(OC(C)C(=O)NCC(O)c3ccccc3)ccc12 (configuration not stated),n,n,n,x,n,n
Cc1cccc(CSc2ncc(Cl)c(C(=O)Nc3sc4c(c3C#N)CCCC4)n2)c1,n,x,x,n,x,x
COc1cc(Cl)ccc1OCc1cc(C(=O)NCC(C)c2ccccc2)no1 (configuration not stated),21µM,n,n,x,n,n
CC(C)CSC1=NSC2=NC(=O)/C(=C\c3ccccc3)C(=N)N12,17µM,u,2.8µM,u,3.2µM,u
CC(OC(=O)c1ccc(NC(=O)CC#N)cc1)C(=O)NC(c1ccccc1)c1ccccc1 (configuration not stated),x,n,x,x,x,n
CCCN(CCC)C(=O)C1CCN(c2cc(C)nc3c(-c4ccc(OC)c(OC)c4)c(C)nn23)CC1,n,6.5µM,n,n,n,n
CCc1sc(Nc2ccc(C)cc2Br)nc1-c1cc2cccc(OC)c2oc1=O,n,x,x,x,x,x
Cc1ccccc1NC(=O)Cn1c(=O)n(Cc2ccco2)c(=O)c2cccnc21,n,x,x,n,x,x
SMILES,FLuc counter,ELG1 repair inh,Rab9 promoter act,SMN2 splice enh,NPC1 promoter act,ELG1 genotox
CC(C)Oc1ccc(CNC(=O)C2CCCCN2S(=O)(=O)c2ccc(F)cc2)cc1 (configuration not stated),n,x,x,x,x,x
Cc1ccnc(NC(=O)c2ccc3c(c2)C(=O)N(CC(C)C)C3=O)c1,n,n,n,x,n,n
COc1ccc(N2CCN(CCCNC(=O)c3c(C)nn(-c4ccc(F)cc4)c3-n3cccc3)CC2)cc1,n,x,x,x,x,x
COC(=O)c1ccc(NC(=O)CC2Nc3cc(C)c(C)cc3NC2=O)cc1 (configuration not stated),n,x,x,n,x,x
Cc1cccc(Nc2cc(C)nc3nc(-c4ccccc4)nn23)c1,n,x,x,n,x,x
O=C(c1cc(-c2ccccc2)nc2ccccc12)N1CCCc2ccccc21,17µM,18µM,n,n[1.84 µM],n,n
